# According to article PMC7862700, “An all-to-all approach to the identification of sequence-specific readers for epigenetic DNA modifications on cytosine”:
# Assays:
# Assay in all cases: DAPPL (digital affinity profiling via proximity ligation, sequencing); 10 mM Tris-HCl pH 7.5, 50 mM NaCl, 1 mM DTT, 4% glycerol, room temperature, 30 min; GST-TFs on glutathione beads, 16-mer random dsDNA library, 0.1% formaldehyde crosslink after washing; high values mean tight binding
# Conditions in all cases: protein: recombinant; tags: N-terminal GST; dsDNA, one strand shown
# ERF = biological target: T1, ERF (Homo sapiens, UniProt P50548 1-548)
# T1 sequence: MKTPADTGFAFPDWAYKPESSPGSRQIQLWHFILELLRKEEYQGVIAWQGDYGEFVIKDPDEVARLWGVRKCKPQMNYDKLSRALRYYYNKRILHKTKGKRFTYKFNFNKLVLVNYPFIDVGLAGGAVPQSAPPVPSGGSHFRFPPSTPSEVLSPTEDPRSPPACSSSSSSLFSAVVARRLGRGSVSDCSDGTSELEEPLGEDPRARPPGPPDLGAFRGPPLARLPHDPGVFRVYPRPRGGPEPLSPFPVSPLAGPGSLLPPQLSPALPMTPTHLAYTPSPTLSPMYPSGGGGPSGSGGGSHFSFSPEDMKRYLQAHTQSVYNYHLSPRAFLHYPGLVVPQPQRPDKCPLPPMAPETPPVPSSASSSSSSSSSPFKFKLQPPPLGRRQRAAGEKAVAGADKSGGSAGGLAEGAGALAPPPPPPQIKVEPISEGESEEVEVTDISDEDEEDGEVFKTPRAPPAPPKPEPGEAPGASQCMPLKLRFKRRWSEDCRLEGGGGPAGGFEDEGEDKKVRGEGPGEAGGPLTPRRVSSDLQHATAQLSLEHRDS
# Outline: (§1)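 Binding signal is given per hexamer as its read frequency for a factor divided by its frequency in the tag-only sample. GST-fused human transcription factors were expressed in yeast, captured on glutathione beads, barcoded with DNA and pooled with that sample, then incubated with 200 nmole of a 16-mer random double-stranded DNA library in Tris/NaCl/DTT/glycerol buffer for 30 min at room temperature. The pools were then washed, crosslinked, proximity-ligated, amplified by PCR and sequenced on an Illumina NextSeq500.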
# ETV3L = biological target: T2, ETV3L (Homo sapiens, UniProt Q6ZN32 1-361)
# T2 sequence: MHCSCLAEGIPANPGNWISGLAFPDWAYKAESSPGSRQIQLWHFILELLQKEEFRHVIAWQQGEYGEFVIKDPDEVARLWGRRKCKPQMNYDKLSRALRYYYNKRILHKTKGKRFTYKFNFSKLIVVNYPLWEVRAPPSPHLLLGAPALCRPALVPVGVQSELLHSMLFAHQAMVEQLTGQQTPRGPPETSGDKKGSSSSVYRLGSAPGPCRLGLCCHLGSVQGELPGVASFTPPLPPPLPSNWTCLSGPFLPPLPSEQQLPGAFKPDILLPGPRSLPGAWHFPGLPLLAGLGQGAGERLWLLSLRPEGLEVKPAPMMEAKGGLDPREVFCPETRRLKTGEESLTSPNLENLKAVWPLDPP
# Outline: as §1
# ETS2 = biological target: T3, ETS2 (Homo sapiens, UniProt P15036 1-469)
# T3 sequence: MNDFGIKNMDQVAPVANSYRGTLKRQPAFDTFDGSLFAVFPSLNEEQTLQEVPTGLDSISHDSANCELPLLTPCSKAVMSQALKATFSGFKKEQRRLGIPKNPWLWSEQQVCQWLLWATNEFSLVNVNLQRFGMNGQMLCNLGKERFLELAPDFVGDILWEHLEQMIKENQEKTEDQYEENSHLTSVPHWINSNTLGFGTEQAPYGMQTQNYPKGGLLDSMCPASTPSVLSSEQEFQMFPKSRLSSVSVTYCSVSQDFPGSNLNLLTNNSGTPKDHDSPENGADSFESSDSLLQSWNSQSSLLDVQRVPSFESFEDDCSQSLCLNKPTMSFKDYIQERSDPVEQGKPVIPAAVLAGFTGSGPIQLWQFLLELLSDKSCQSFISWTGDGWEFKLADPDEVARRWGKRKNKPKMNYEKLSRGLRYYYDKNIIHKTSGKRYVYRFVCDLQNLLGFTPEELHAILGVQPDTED
# Outline: as §1
# SPDEF = biological target: T4, SPDEF (Homo sapiens, UniProt O95238 1-335)
# T4 sequence: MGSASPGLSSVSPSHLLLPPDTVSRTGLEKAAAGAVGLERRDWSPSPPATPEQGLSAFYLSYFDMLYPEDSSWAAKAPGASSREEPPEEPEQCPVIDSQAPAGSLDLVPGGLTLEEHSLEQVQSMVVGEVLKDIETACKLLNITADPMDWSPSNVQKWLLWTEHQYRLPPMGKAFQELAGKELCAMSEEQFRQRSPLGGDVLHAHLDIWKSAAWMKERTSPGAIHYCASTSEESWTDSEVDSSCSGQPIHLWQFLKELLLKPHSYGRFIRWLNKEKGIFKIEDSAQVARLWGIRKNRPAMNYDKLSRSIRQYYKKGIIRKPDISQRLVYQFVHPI
# Outline: as §1
# ETV7 = biological target: T5, ETV7 (Homo sapiens, UniProt Q9Y603 1-341)
# T5 sequence: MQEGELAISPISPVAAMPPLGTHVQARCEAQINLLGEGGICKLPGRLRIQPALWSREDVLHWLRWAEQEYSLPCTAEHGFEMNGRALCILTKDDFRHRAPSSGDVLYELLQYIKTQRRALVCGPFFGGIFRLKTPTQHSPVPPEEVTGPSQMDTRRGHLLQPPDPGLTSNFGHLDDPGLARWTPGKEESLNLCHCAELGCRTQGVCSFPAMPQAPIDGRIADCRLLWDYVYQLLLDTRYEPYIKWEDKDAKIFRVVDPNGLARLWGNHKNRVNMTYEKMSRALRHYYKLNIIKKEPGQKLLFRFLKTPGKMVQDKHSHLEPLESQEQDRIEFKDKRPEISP
# Outline: as §1
# ELF5 = biological target: T6, ELF5 (Homo sapiens, UniProt Q9UKW6-2 1-255)
# T6 sequence: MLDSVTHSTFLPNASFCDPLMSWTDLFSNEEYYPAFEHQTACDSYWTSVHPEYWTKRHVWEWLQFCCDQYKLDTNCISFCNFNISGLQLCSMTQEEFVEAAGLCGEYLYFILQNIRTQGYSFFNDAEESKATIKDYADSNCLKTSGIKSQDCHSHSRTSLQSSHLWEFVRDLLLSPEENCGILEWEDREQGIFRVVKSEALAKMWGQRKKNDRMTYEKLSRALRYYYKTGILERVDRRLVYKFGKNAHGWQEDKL
# Outline: as §1
# ETV3 = biological target: T7, ETV3 (Homo sapiens, UniProt P41162-2 1-143)
# T7 sequence: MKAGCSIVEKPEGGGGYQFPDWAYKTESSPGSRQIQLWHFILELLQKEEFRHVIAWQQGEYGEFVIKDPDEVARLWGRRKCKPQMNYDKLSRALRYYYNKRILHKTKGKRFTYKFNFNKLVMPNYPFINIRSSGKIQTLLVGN
# Outline: as §1
# ETV6 = ETV6 (Homo sapiens, UniProt P41212 1-452)
# Outline: as §1
# ETV6, sequence (P41212 whole entry): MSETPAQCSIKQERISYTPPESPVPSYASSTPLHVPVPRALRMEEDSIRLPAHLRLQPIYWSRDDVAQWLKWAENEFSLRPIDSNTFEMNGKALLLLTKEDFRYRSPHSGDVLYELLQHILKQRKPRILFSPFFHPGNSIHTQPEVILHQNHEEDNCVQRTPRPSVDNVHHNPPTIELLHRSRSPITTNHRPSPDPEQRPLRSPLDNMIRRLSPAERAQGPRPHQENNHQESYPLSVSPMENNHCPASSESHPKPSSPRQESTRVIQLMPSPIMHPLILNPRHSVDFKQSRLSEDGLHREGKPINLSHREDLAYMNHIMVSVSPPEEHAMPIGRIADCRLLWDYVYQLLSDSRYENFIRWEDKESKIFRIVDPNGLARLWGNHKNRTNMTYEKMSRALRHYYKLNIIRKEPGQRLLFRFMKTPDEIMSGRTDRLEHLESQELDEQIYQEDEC
Sequence,binding signal (ERF),binding signal (ETV3L),binding signal (ETS2),binding signal (SPDEF),binding signal (ETV7),binding signal (ELF5),binding signal (ETV3),binding signal (ETV6)
AATGAG,"1.2 fold enrichment (6-mer frequency, TF over GST control)","1.1 fold enrichment (6-mer frequency, TF over GST control)","1.2 fold enrichment (6-mer frequency, TF over GST control)","1.01 fold enrichment (6-mer frequency, TF over GST control)","1.15 fold enrichment (6-mer frequency, TF over GST control)","1.17 fold enrichment (6-mer frequency, TF over GST control)","1.13 fold enrichment (6-mer frequency, TF over GST control)","1.32 fold enrichment (6-mer frequency, TF over GST control)"
TCCCAT,"1.4 fold enrichment (6-mer frequency, TF over GST control)","1.38 fold enrichment (6-mer frequency, TF over GST control)","1.4 fold enrichment (6-mer frequency, TF over GST control)","1.23 fold enrichment (6-mer frequency, TF over GST control)","1.28 fold enrichment (6-mer frequency, TF over GST control)","1.44 fold enrichment (6-mer frequency, TF over GST control)","1.32 fold enrichment (6-mer frequency, TF over GST control)","1.37 fold enrichment (6-mer frequency, TF over GST control)"
AATGTC,"1.17 fold enrichment (6-mer frequency, TF over GST control)","1.22 fold enrichment (6-mer frequency, TF over GST control)","1.27 fold enrichment (6-mer frequency, TF over GST control)","1.36 fold enrichment (6-mer frequency, TF over GST control)","1.23 fold enrichment (6-mer frequency, TF over GST control)","1.38 fold enrichment (6-mer frequency, TF over GST control)","1.23 fold enrichment (6-mer frequency, TF over GST control)","1.21 fold enrichment (6-mer frequency, TF over GST control)"
AATTTC,"1.7 fold enrichment (6-mer frequency, TF over GST control)","1.73 fold enrichment (6-mer frequency, TF over GST control)","1.83 fold enrichment (6-mer frequency, TF over GST control)","1.59 fold enrichment (6-mer frequency, TF over GST control)","1.74 fold enrichment (6-mer frequency, TF over GST control)","2.31 fold enrichment (6-mer frequency, TF over GST control)","1.78 fold enrichment (6-mer frequency, TF over GST control)","1.94 fold enrichment (6-mer frequency, TF over GST control)"
TATTTT,"1.19 fold enrichment (6-mer frequency, TF over GST control)","1.41 fold enrichment (6-mer frequency, TF over GST control)","1.35 fold enrichment (6-mer frequency, TF over GST control)","1.24 fold enrichment (6-mer frequency, TF over GST control)","1.49 fold enrichment (6-mer frequency, TF over GST control)","1.29 fold enrichment (6-mer frequency, TF over GST control)","1.39 fold enrichment (6-mer frequency, TF over GST control)","1.36 fold enrichment (6-mer frequency, TF over GST control)"
AACCCG,"1.42 fold enrichment (6-mer frequency, TF over GST control)","1.34 fold enrichment (6-mer frequency, TF over GST control)","1.45 fold enrichment (6-mer frequency, TF over GST control)","1.63 fold enrichment (6-mer frequency, TF over GST control)","1.47 fold enrichment (6-mer frequency, TF over GST control)","1.52 fold enrichment (6-mer frequency, TF over GST control)","1.57 fold enrichment (6-mer frequency, TF over GST control)","1.5 fold enrichment (6-mer frequency, TF over GST control)"
TGGCTT,"1.27 fold enrichment (6-mer frequency, TF over GST control)","1.17 fold enrichment (6-mer frequency, TF over GST control)","1.26 fold enrichment (6-mer frequency, TF over GST control)","1.11 fold enrichment (6-mer frequency, TF over GST control)","1.31 fold enrichment (6-mer frequency, TF over GST control)","1.18 fold enrichment (6-mer frequency, TF over GST control)","1.18 fold enrichment (6-mer frequency, TF over GST control)","1.29 fold enrichment (6-mer frequency, TF over GST control)"
